Measurements published in PubChem BioAssay (NCI).
The panel holds about 83,000 compounds, 20% with a hit somewhere; the sample as a whole holds those more often.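 Treatment: one concentration, 48 hours, 96-well format. Scoring: percent growth, with anything below 10 considered active.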 Unmarked numbers belong to inactive results. Activity calls are given as the source filed them.

These compounds were tested on NCI-H460 lung (assay: NCI-60 one-dose screen, 48 h (100 = growth as untreated, 0 = no growth, -100 = all killed)). Details: 10 µM unless noted.
Protocol: Growth inhibition of the NCI-H460 human Non-Small Cell Lung tumor cell line is measured as a screen for anti-cancer activity. Cells are grown in 96 well plates and exposed to the test compound for 48 hours. Compounds are tested at a single concentration, which is 10^-5 M for most compounds. The reported endpoint is percent growth (GI% or GIPRCNT), where numbers from 0 - 100% represent growth inhibition, and numbers from -100% - 0 represent cell death. For example, a value of 40 represents 60% growth inhibition. A value of 0 means no net growth occurred over the course of the experiment. A value of -40 indicates 40% of cells at the beginning of the experiment died by the end of the experiment. A value of -100 means all cells are dead at the end of the experiment.
NCI-60 Human Tumor Cell Lines Screen was performed using the standard one-dose NCI protocol, which is described in more detail at https://dtp.cancer.gov/discovery_development/nci-60/default.htm.
Compounds with GIPRCNT values below 10 were considered active. Activity score was based on GIPRCNT using the following formula: […]
Score is 0 for GIPRCNT values of 100 or above, 50 for GIPRCNT values of 0, and 100 for GIPRCNT values of -100.
`COc1cc(CCC[P+](c2ccccc2)(c2ccccc2)c2ccccc2)cc2c1OCO2` was tested, and the growth was 37.9%. For `CC/C=C\C[C@H](O)C/C=C1/C(=O)C=C[C@@H]1C/C=C\CCCC(=O)OC`, the growth was -46.3% (active). `Cc1nn(-c2ccccc2)c(Cl)c1/C=C(/NC(=O)c1ccccc1)c1nc2ccccc2[nH]1` gave a growth of 109%. Compound `CCCCCS(=O)(=O)Nc1ccc(C(=O)O)cc1` has a growth of 104%. `Cc1ccc2nc(NC(=O)CSc3nc(Nc4ccc([N+](=O)[O-])cc4)c(C#N)c(-c4ccccc4)n3)sc2c1` showed a growth of 98.7%. In the case of `CCN(CC)CCN1CC(O)=C(c2nc(-c3ccc(Cl)cc3)cs2)C1=N`, the growth was 8.48% (active). With `CC1CC2Oc3ccc(Cl)cc3C(=O)N2O1` (stereo not given) the growth was 108%. `COc1cc(/C=C/C(=O)c2ccc(Nc3nc(Nc4ccc(F)cc4)nc(Nc4ccc(Cl)cc4)n3)cc2)cc(OC)c1OC` gave a growth of 55.1%. With `Clc1ccc(-c2c3ccc(=[N+]4CCCCC4)cc-3oc3cc(N4CCCCC4)ccc23)cc1` the growth was -76.2% (active). With `COc1cc2c(cc1-c1c(C)noc1C)ncc1nc(C3CCCCC3)n(C3CCC(OC(F)F)CC3)c12` (stereo not given) the growth was 37.3%. For `CCCCCCCOc1c(OC)cc(C2CC(=O)Nc3c2c(C)nn3-c2nc3ccccc3[nH]2)cc1OC` (stereo not given), the growth was -26.8% (active). `COc1cc2nc(Cl)nc(Nc3ccc(S(=O)(=O)Nc4nccs4)cc3)c2cc1OC` was tested, and the growth was 106%. For `Cc1ccc(N2CCN(C(=S)c3cccs3)CC2)cc1`, the growth was 109%. `CC(C)(C)c1ccc(/C=C/C(=O)Nc2ccc(O)cc2)cc1` gave a growth of 46.9%. With `O=C1c2cccc(NCCN=Cc3cc([N+](=O)[O-])ccc3O)c2C(=O)c2c(NCCN=Cc3cc([N+](=O)[O-])ccc3O)cccc21` the growth was 53.4%. `COc1cc(C2CC(=O)Nc3c2c(C)nn3-c2nc3ccccc3[nH]2)c(OC)c2c1OCO2` (stereo not given) gave a growth of 66.7%. `Cc1c(C(=O)N[C@@H](Cc2ccccc2)C(=O)C(=O)NCCc2ccccc2)[nH]c2ccccc2c1=O` showed a growth of 87.2%. `COc1cccc(-c2nc3sccn3c2-c2ccnc(NCCNS(=O)(=O)c3cccc(Cl)c3)c2)c1` was tested, and the growth was 45.4%. For `COc1ccc(CN2C(=O)C(Cl)=C(Nc3cccc(C(F)(F)F)c3)C2=O)cc1`, the growth was 22%. `CC(C)C(=O)Nc1n[nH]c2cc(-c3cccc(NS(=O)(=O)C4CC4)c3)ccc12` was tested, and the growth was 84.4%. For `N/C(=N/N=C/c1ccccc1)N/N=C\c1ccccc1`, the growth was 39.8%. `O=C(COc1ccc(/C=C2\Oc3ccccc3C2=O)cc1)Nc1nc2c(s1)CCCC2` showed a growth of 99.5%. Work on `O=c1c2c3c(sc2n2c(-c4cc(-c5ccccc5)nn4-c4ccccc4)nnc2n1Cc1ccccc1)CCCC3` yielded a growth of 106%. For `O=C(CCCCCCSc1nc(-c2ccccc2)cc(-c2ccc(Cl)cc2)n1)NO`, the growth was 7.04% (active). `O=C(c1ccccc1)N1N=C(c2ccccc2)CC1c1nnc2n(Cc3ccccc3)c(=O)c3c4c(sc3n12)CCCC4` (stereo not given) gave a growth of 107%. `CC1(C)OC2C(CO[Si](C)(C)C(C)(C)C)OC(n3c(I)c(C#C[Si](C)(C)C)c(=O)[nH]c3=O)C2O1` (stereo not given) was tested, and the growth was 106%. With `CC/C=C/C/C=C/C/C=C/C/C=C/C/C=C/C/C=C/CCC(=O)Nc1ccn([C@@H]2O[C@H](CO)[C@@H](O)C2(F)F)c(=O)n1` the growth was 9.01% (active). For `N#C/C(=C\c1ccc(Br)cc1)n1nnc2cc(F)c(F)cc21`, the growth was 30.5%. For `COc1cccc(C(=O)NCCCNc2cc(-c3cn(-c4ccccc4)nc3-c3cccc(OC)c3)ccn2)c1`, the growth was 48.8%. In the case of `S=C(Cc1ccc2c(c1)CCCC2)N1CCOCC1`, the growth was 107%. In the case of `COc1cccc(-c2nn(-c3ccccc3)cc2-c2ccnc(NCCCNC(=O)c3ccc(F)cc3)c2)c1`, the growth was 45.8%. With `O=C(/C=C/c1c(Cl)nc2sccn12)c1ccc(F)c(F)c1` the growth was 79.5%. `O=C(CSc1nccc(Nc2ccc(S(=O)(=O)Nc3nccs3)cc2)n1)c1ccc(F)cc1` was tested, and the growth was 106%. Work on `CC1(C)CC(=O)CC2(C1)N=C(N)Nc1nc3ccccc3n12` (stereo not given) yielded a growth of 111%. `c1ccc(Nc2nc(-c3ccccn3)cs2)nc1` was tested, and the growth was -9.3% (active). Work on `COc1cc(C2NC(=O)c3ccccc3N2)ccc1OCCCCCOc1c(OC)cc(C2=NOC(c3cc(OC)c(OC)c(OC)c3)C2)cc1OC` (stereo not given) yielded a growth of 63.4%. For `COc1c(CCC[P+](c2ccccc2)(c2ccccc2)c2ccccc2)cc2c(c1OC)OCO2`, the growth was 5.26% (active). `C[C@@H]1N=C(c2ccc3ccccc3n2)Nc2nc3ccccn3c2C1=O` was tested, and the growth was 97.2%. Compound `CC(CCc1ccc(Cl)c(Cl)c1)NCc1ccc(C(C)(C)C)cc1` (stereo not given) has a growth of 90.6%. `CCOC(=O)c1ccc(N2NC(=O)/C(=C/c3ccc([N+](=O)[O-])o3)C2=O)cc1` showed a growth of 111%.
